Shown are actives, neighbours in structure and some others; about 2.7% of the full set was active somewhere.
SENP8 block-1 = SENP8 protease inhibitors, primary screen, biochemical, luminescence | actives 1.2% (n = 330,000) | Sentrin-specific protease 8 (Homo sapiens), Q96LD8 | purified SENP8, Z-RLRGG-aminoluciferin cleavage | AID 2540, 2010 | inhibition, % at 10 µM; in the data active means inhibition above about 50%
HSP90 refold inh = HSP90 inhibitors, primary screen, cell lysate, luminescence; Heat shock protein HSP 90 (rabbit reticulocyte lysate; luciferase refolding); Rabbit reticulocyte lysate, luciferase refolding luminescence, 3 h; inhibition, % at 5.6 µM; actives 0.91% (n = 290,000);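 active means inhibition above the screen-wide mean plus 3 SD, computed separately per campaign, cut at about 16% in these data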;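 further: inhibitors lower the luminescence because luciferase stays unfolded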
SENP7 inh = SENP7 protease inhibitors, primary screen, biochemical, luminescence, uHTS. Sentrin-specific protease 7 (Homo sapiens), Q9BQF6. recombinant SENP7, Z-RLRGG-aminoluciferin luminescence, 40 min. inhibition, % at 5 µM. actives 1.5% (n = 330,000). AID 434973, 2010;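 active means inhibition above about 50% at the single test dose, limit read from the data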
Target sequence (Q9BQF6 706-1050 limits assumed): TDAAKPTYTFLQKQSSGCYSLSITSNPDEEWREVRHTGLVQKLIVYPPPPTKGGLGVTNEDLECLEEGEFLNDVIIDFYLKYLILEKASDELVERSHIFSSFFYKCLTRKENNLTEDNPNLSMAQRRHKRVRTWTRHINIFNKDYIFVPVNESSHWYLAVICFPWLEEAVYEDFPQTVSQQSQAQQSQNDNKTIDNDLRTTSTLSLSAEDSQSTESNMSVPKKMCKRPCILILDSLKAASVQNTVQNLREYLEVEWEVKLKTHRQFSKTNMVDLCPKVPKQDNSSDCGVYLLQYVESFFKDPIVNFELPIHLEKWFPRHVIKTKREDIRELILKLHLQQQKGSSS
SENP6 inh = SENP6 protease inhibitors, primary screen, biochemical, luminescence, uHTS. Recombinant SENP6 catalytic domain, aminoluciferin luminescence. actives 1.8% (n = 330,000). inhibition, % at 10 µM. AID 2599, 2010;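 active means inhibition above about 50% at the single tested dose, limit read from the data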
SENP8 block-2 = human SENP8 protease inhibitors, primary screen, biochemical, fluorescence, Nedd8 protein substrate, uHTS; actives 0.64% (n = 360,000); inhibition, % at 20 µM; recombinant SENP8; in the data active means inhibition mostly above about 40%, no sharp cut-off; inactive means mostly below about 27%
SENP8 confirm = SENP8 protease inhibitors, retest, confirmation, biochemical, luminescence, single concentration | AID 488912, 2010 | Recombinant SENP8, Z-RLRGG-aminoluciferin luminescence, 60 min | actives 40% (n = 6,200) | inhibition, % at 12.5 µM | shares compounds with SENP7 inh;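 active means mean inhibition across replicates above about 50%, limit read from the data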
SENP6 confirm = SENP6 protease inhibitors, confirmation, biochemical, luminescence, single concentration. inhibition, % at 12.5 µM. actives 58% (n = 6,200). shares compounds with SENP7 inh. recombinant SENP6, Z-RLRGG-aminoluciferin luminescence. AID 488915, 2010
SENP7 conf = SENP7 protease inhibitors, retest, confirmation, biochemical, luminescence, single concentration; recombinant SENP7, Z-RLRGG-aminoluciferin luminescence, 40 min; inhibition, % at 12.5 µM; AID 488917, 2010; actives 69% (n = 6,200); shares compounds with SENP7 inh
Casp3 SENP sel = caspase-3 protease inhibitors, confirmation, selectivity assay for SENP inhibitor project, biochemical, single concentration; shares compounds with SENP7 inh; actives 60% (n = 6,200); inhibition, % at 12.5 µM; purified caspase-3, Z-DEVD-aminoluciferin luminescence, 60 min;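 active means mean inhibition above about 50%, limit read from the data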
SENP luc ctr = interferes with luciferase luminescence in SENP counter-screen; Pre-incubated SENP8/Z-RLRGG-aminoluciferin, luciferase luminescence interference; AID 488919; shares compounds with SENP7 inh; inhibition, % at 12.5 µM; actives 39% (n = 6,200);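 active means mean inhibition above about 50% when retested at one dose, limit read from the data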
Large screens that a line does not name were inactive (follow-up assays come after a bar, where shown).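 How the source made its calls, unless noted: active means mean inhibition above about 50% in the one-dose retest (limit read from the data); inactive means the rest.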

COc1cc(/C=C/C(=O)OCc2csc(CC(=O)Nc3ccc(C)cc3)n2)ccc1OCC#N	none (no result: HSP90 refold inh)
COc1ccc(-c2cc3ccc(O)cc3oc2=O)cc1OC	SENP8 block-1 95, SENP7 inh 100, SENP6 inh 99 | SENP8 confirm 99 | SENP6 confirm 100 | SENP7 conf 103 | Casp3 SENP sel 99 | SENP luc ctr 96
CCOC(=O)C1CCN(C2=C(NS(=O)(=O)c3ccc(Br)cc3)C(=O)c3ccccc3C2=O)CC1	SENP6 inh 53, SENP8 block-2 50 | SENP8 confirm inactive | SENP6 confirm inactive | SENP7 conf inactive | Casp3 SENP sel inactive | SENP luc ctr inactive
O=C(N/N=C/c1ccc([N+](=O)[O-])o1)C(=O)Nc1ccc(C(=O)O)cc1	none
Nc1c(C(=O)NCc2ccccc2)c2nc3ccccc3nc2n1-c1ccc2c(c1)OCO2	SENP6 inh 67.6 | SENP8 confirm inactive | SENP6 confirm inactive | SENP7 conf inactive | Casp3 SENP sel inactive | SENP luc ctr inactive
c1ccc2c(c1)Cn1c-2nc2ccccc21	SENP8 block-1 81.2, SENP7 inh 90.8, SENP6 inh 92.4 | SENP8 confirm 89.8 | SENP6 confirm 88.4 | SENP7 conf 98.8 | Casp3 SENP sel 95.4 | SENP luc ctr 86.4
O=C(Nc1sc2c(c1C(=O)O)CCCCC2)c1cccs1	SENP8 block-1 95, SENP7 inh 71, SENP6 inh 96 | SENP8 confirm 98 | SENP6 confirm 98 | SENP7 conf 102 | Casp3 SENP sel 94 | SENP luc ctr 96
Cc1cc(=O)[nH]c(/N=C(\N)Nc2ccc(Oc3ccccc3)cc2)n1	none
O=[N+]([O-])c1cccc(C2=NC(c3ccccc3)CO2)c1 (configuration not stated)	none
O=C(CC(c1ccccc1O)N1CCCCC1)N1CCCCC1 (configuration not stated)	none
CCOC(=O)c1nn(-c2ccccc2)c(=O)c2c(NC(C)=O)scc12	none
O=C(/C=C/c1ccccc1Cl)Nc1ccccc1	SENP8 block-1 96, SENP7 inh 99, SENP6 inh 97 | SENP8 confirm inactive | SENP6 confirm 99 | SENP7 conf 103 | Casp3 SENP sel 94 | SENP luc ctr 95
Cc1ccc(C2CC(c3ccccc3)=NN2c2ccccc2)o1 (configuration not stated)	SENP7 inh 55 | SENP8 confirm inactive | SENP6 confirm inactive | SENP7 conf inactive | Casp3 SENP sel inactive | SENP luc ctr inactive
N/C(=N\OC(=O)c1ccc2c(c1)OCO2)c1cccnc1	SENP8 block-1 51, SENP7 inh 80, SENP6 inh 74 | SENP8 confirm 58 | SENP6 confirm 57 | SENP7 conf 87 | Casp3 SENP sel 88 | SENP luc ctr 69
CSc1ccccc1NC(=O)Nc1cccc(F)c1	SENP8 block-1 69, SENP7 inh 83, SENP6 inh 86 | SENP8 confirm 87 | SENP6 confirm 86 | SENP7 conf 98 | Casp3 SENP sel 79 | SENP luc ctr 68
CCn1c(/C=C/c2ccccc2Cl)nc2ccccc2c1=O	none
Cc1cc(Br)ccc1SCC(=O)N1CCN(S(=O)(=O)c2ccccc2)CC1	none
